In all, about 350,000 compounds went through this assay and about 2,400 (0.69%) were called active. The full list was thinned out, with actives kept by preference. Unmarked numbers belong to inactive results. Cut-off read from the data, not from the text of the source: active = inhibition above about 41%; inconclusive = no clear call, values can overlap the other calls; inactive = below that.

This assay is described as follows: EBV LMP1-driven NF-kappaB luciferase reporter inhibitors, primary screen, cell-based, luminescence, single point (AID 504558).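 Note: 0% = neutral control wells and 100% = reference inhibitor control.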 The note with it: LMP1-induced NF-kappaB luciferase reporter cells, at 12.5 µM, active compounds read high.
What is called inhibition is the relative decrease from the control value, in per cent. With `O[C@@H]1C[C@H](c2ccccc2)N(Cc2cccs2)C[C@H]1n1cc(C2CC2)nn1`, the inhibition was -8.56%.

With `COc1ccc(CCNC(=O)C2CCCN2C(=O)Nc2ccccc2)cc1OC` (stereo unspecified), the inhibition is -0.848%.

For `NC(=O)C1(Nc2ccc([N+](=O)[O-])cc2)CCCC1`, the inhibition is 58.8% (active).

`COc1cccc(NC(=O)CN(C)C(=O)c2cc(Cl)nc3ccccc23)c1`: the inhibition is -0.28%.

`C[C@H](CO)N1C[C@H](C)[C@H](CN(C)C(=O)Nc2ccc3c(c2)OCO3)Oc2ncc(Br)cc2C1=O`: the inhibition was -7.49%.

In the case of `CC1CC(NC(=S)N(C)C)CC(C)(C)C1` (stereo unspecified), the inhibition was -2.42%.

Turning to `COc1ccc(-c2cc(C(=O)N/N=C/c3cccnc3)c3ccccc3n2)c(OC)c1`, the inhibition was 1.36%.

With `COc1cc(C2CC(=O)N3CN(Cc4ccccc4)CSC3=C2C#N)ccc1OCc1ccccc1` (stereo unspecified), the inhibition is 65% (active).

For the compound `O=C(c1ccc(N2CCCC2=O)cc1)N1CCN(c2ccc(C(F)(F)F)cc2[N+](=O)[O-])CC1`, the inhibition was 5.85%.

Consider `CSc1nc(-c2ccccc2)nc(C(Cl)Cl)n1`, for which the inhibition was 85.7% (active).

For `CCOc1cc2ccccc2cc1C(=O)Nc1ccccn1`, the inhibition is -13.7%.

Consider `COc1cccc(NC(=S)N(Cc2ccc(C)cc2)Cc2ccccn2)c1`, for which the inhibition was -9.16%.

On to `COc1ccc(C(=O)Nc2cc(C)c(NC(=O)c3ccccc3OC)cn2)cc1`, for which the inhibition was 40.6% (active).

In the case of `c1ccc(CNCc2ccc(CNCc3ccccc3)cc2)cc1`, the inhibition is -5.41%.

For the compound `Clc1ccc2nc(-c3ccccc3)nc(C(Cl)Cl)c2c1`, the inhibition is 86.7% (active).

For the compound `Nc1cccc(OCCCCCOc2cccc(N)c2)c1`, the inhibition is -19.1%.

With `CCOC(=O)c1[nH]c2ccccc2c1N=C(C)N(CC)CC`, the inhibition is 0.352%.

For the compound `COc1ccc(NC(=O)N(C)C[C@H]2Oc3ncc(C#C[C@@H](C)O)cc3C(=O)N([C@H](C)CO)C[C@H]2C)cc1`, the inhibition was 3.12%.

Regarding `CCCCN1C(=O)C(CC(=O)NC(c2ccccc2)c2ccccc2)CC(C(=O)N2CCOCC2)=C1C` (stereo unspecified), the inhibition is -3.52%.

With `CCCc1cc(=O)oc2c(C)c(O)c(CN3CCCCC3)cc12`, the inhibition was 5.86%.

`CSc1cc(C)[nH]c(=O)n1`: the inhibition is -0.805%.

Regarding `Cc1ccc(C(=O)NNC2=Nc3cc([N+](=O)[O-])ccc3OC2)cc1`, the inhibition is -21.3%.

As to `Cc1ccccc1C(=O)N1CCN(c2ccc(NC(=O)c3cccs3)cc2)CC1`, the inhibition was 49.3% (active).

Take `Cc1sc2nc(-c3ccccc3F)oc(=O)c2c1C`: the inhibition was 1.32%.

As for `Cc1ccc(-c2nc3ccc(Cl)cn3c2Cc2ccccc2)cc1`, the inhibition is -21.9%.

Regarding `CC1(C)CN(Cc2cccnc2)C(=O)[C@H]1CC(=O)Nc1ccc(Br)cc1`, the inhibition was -4.33%.

With `Cc1nc2ccccn2c(=O)c1NC(=O)c1ccc(Br)o1`, the inhibition is 1.95%.

With `CC(=O)N1CCCc2cc(S(=O)(=O)N3CCCC(C(=O)N4CCN(c5cccc(Cl)c5)CC4)C3)ccc21` (stereo unspecified), the inhibition is 42.1% (active).

Take `CCC(C)Cn1c(O)cc2nn(-c3nc4ccccc4s3)c(=O)c-2c1C` (stereo unspecified): the inhibition is 51.8% (active).

As for `C(=N\Nc1ccc2ccccc2n1)/c1ccc2c(c1)OCO2`, the inhibition is 43.9% (active).

With `C[C@H]1CN([C@@H](C)CO)S(=O)(=O)c2ccc(-c3cccc(F)c3)cc2O[C@@H]1CN(C)C`, the inhibition was -3.16%.

For the compound `COc1cc(C)c(CN2CCN(C(=O)CCC(=O)c3ccc(C)s3)CC2)cc1OC`, the inhibition is -18.3%.

Consider `CCCn1c(N)c(C(=O)CSc2nnc(Cc3cccs3)n2C2CC2)c(=O)[nH]c1=O`, for which the inhibition was 0.699%.

Consider `C[C@@H]1CN([C@@H](C)CO)C(=O)CCCn2nncc2CO[C@H]1CN(C)Cc1ccc(C(F)(F)F)cc1`, for which the inhibition was -1.15%.

For `COC(=O)[C@H]1C[C@H](OC(=O)NCc2ccccc2)[C@@]2(O)CN(S(=O)(=O)c3ccc(C)cc3)CC2[C@H]1C(=O)OC` (stereo partly specified), the inhibition was -13.5%.

For `CN1CCN(c2ccncc2S(=O)(=O)N2CCCC2)CC1`, the inhibition is -0.542%.

In the case of `CNS(=O)(=O)c1ccc2c(c1)[nH]c(=S)n2C`, the inhibition was 8.35%.

Regarding `Cc1ccc(-c2cn3cc(C)ccc3n2)cc1`, the inhibition was 82% (active).

On to `CCCCCCN1C[C@H](O)[C@@H](n2cc(C3CC3)nn2)C[C@@H]1c1ccc(Cl)cc1`, for which the inhibition is -2.06%.

For `CCCCCCc1cc2cc(-c3nnc(-c4ccccc4)o3)c(=O)oc2cc1O`, the inhibition is 52% (active).

Regarding `COc1cc(C=NNC(=O)c2cccnc2)ccc1OC(=O)c1ccccc1F`, the inhibition was 5.47%.

As to `Oc1ccc(N2CCN(C(=S)NCc3ccccc3)CC2)cc1`, the inhibition was 50.7% (active).

For the compound `Cc1ccccc1C(=O)NC(=S)NC1CC1`, the inhibition is 2.37%.

Take `COc1ccc(NC(=O)c2cc(=O)[nH]c3ccccc23)cc1S(=O)(=O)N1CCOCC1`: the inhibition was -9.47%.

On to `Cc1cc(=O)cc(C)[nH]1`, for which the inhibition was -6.47%.

As to `O=C(Cc1ccccc1)NNC(=O)C1CCN(c2ncccn2)CC1`, the inhibition is -1.53%.

For `Cc1cccc(NC(=O)/C=C/c2ccc3c(c2)OCO3)n1`, the inhibition is -23.8%.

With `Cc1ccc(-c2cc(C(=O)N/N=C/C=C/c3ccco3)c3ccccc3n2)cc1C`, the inhibition is 60.7% (active).

Turning to `CCOC(=O)C1CCN(C(=O)c2ccc3c(=O)n4nc(Nc5ccccc5CC)sc4nc3c2)CC1`, the inhibition was 0.7%.

With `COc1ccc(C(=O)OCC(=O)Nc2cc(C)on2)cc1F`, the inhibition is -6.31%.

For the compound `COc1cc(SC)ccc1C(=O)NNC(=O)C1COc2ccccc2O1` (stereo unspecified), the inhibition was 3.35%.

Regarding `Cc1cc2ccccc2n1CCC(=O)O`, the inhibition is 2.51%.

Take `COc1cccc(/C=N/NC(=O)c2[nH]nc3c2CCc2ccccc2-3)c1O`: the inhibition is 69.4% (active).

With `CCOc1ccc(S(=O)(=O)N2CCN(C(=S)NCC3CCCO3)CC2)cc1` (stereo unspecified), the inhibition is -0.069%.

With `COc1cc(-c2nnc(NC(=O)CS(=O)(=O)c3ccc(Cl)cc3)o2)cc(OC)c1OC`, the inhibition is 3.37%.

Turning to `C[C@H]1CN([C@@H](C)CO)C(=O)CCCn2nncc2CO[C@@H]1CN(C)Cc1ccc(Oc2ccccc2)cc1`, the inhibition is 8.56%.

For `C/C(=N\NC(=O)c1ccccc1F)c1ccccn1`, the inhibition is 48.6% (active).

For `Cc1ccc2nc(-c3ccc(Br)cc3)cn2c1`, the inhibition was 63.8% (active).

Take `O=C(Nc1ccc([N+](=O)[O-])cc1)C1CC12CCC2` (stereo unspecified): the inhibition is -7.83%.

On to `Cc1cc2ccccc2n1CCNC(=O)COc1ccc2ccccc2c1`, for which the inhibition is 52.5% (active).

As to `S=C(NCC1CCCO1)N1CCN(c2ccc(Cl)c(Cl)c2)CC1` (stereo unspecified), the inhibition was 10%.

In the case of `CC(C)N=C1CCCC1C(=S)SSC(=S)C1CCCC1=NC(C)C` (stereo unspecified), the inhibition is 24.4%.

As for `O=C(N/N=C/c1ccccn1)C12CC3CC(CC(C3)C1)C2`, the inhibition was -4.71%.

For `CC(=NNC(=S)N1CCCCCC1)c1ccccn1`, the inhibition is 91.7% (active).

`COc1cccc(-n2c(=S)[nH]c3c(oc4ccccc43)c2=O)c1`: the inhibition is -10.2%.

Regarding `CCCCCC(=O)N1C[C@H](O)[C@@H](n2cc(COC(=O)c3ccccc3)nn2)C[C@@H]1c1ccc(C)cc1`, the inhibition was -2.09%.

For the compound `Cc1cccc(C)c1NC(=S)N1CCCCCC1`, the inhibition was 23.1%.

With `Cc1ccc(Cc2c(-c3ccc(C)cc3)nc3c4ccccc4ccn23)cc1`, the inhibition was -19.4%.

As to `COc1cc(C(=O)N2CCOC23CCN(Cc2ccccc2)CC3)cc(OC)c1OC`, the inhibition is 4.75%.

With `CCN(CC)C(=O)C1=C(C)N(Cc2ccc(OC)cc2)C(=O)C(CC(=O)NCc2ccco2)C1` (stereo unspecified), the inhibition is -5.75%.

Take `O=C(c1ccccc1)N1CCN(c2cc(-c3ccccc3)nc3cc(-c4cccc(Cl)c4)nn23)CC1`: the inhibition was -2.14%.

Regarding `CCN(CC)C(=O)C1=C(C)N(Cc2ccc(OC)cc2)C(=O)C(CC(=O)NCCCCc2ccccc2)C1` (stereo unspecified), the inhibition was -3.18%.

With `CC(=O)CC[C@@H](C)O[C@@H]1OC(C)[C@H](O)CC1O` (stereo partly specified), the inhibition is 85.2% (active).

`O=C(c1ccccc1)N1CCN(C(=O)c2cc3nc(-c4ccccc4)cc(C(F)(F)F)n3n2)CC1`: the inhibition was 6.54%.

As to `O=C(N/N=C/c1ccccn1)c1cccc(NC(=O)c2ccc(Cl)cc2)c1`, the inhibition is -0.655%.

On to `Cc1ccn2cc(C(=O)NC3CCN(Cc4ccccc4)CC3)nc2c1`, for which the inhibition was 5.73%.

For `C[C@H](CO)N1C[C@H](C)[C@H](CN(C)C(=O)c2ccncc2)OCc2ccccc2-c2c(n(C)c3ccccc23)C1=O`, the inhibition was 2.77%.

`CCN(CC)C(=O)N(CC)Cc1ccccc1`: the inhibition is 2.28%.

Regarding `CS(=O)(=O)N1CCN(C(=O)c2cc3ccccc3oc2=O)CC1`, the inhibition is 9.53%.

On to `COc1ccc(OC)c(/C=C/C(=O)OCC(=O)Nc2ccc3c(c2)OCCO3)c1`, for which the inhibition was 0.837%.

In the case of `COc1ccc(S(=O)(=O)N2CCC(C(=O)NCCC(=O)Nc3ccccc3OC)CC2)cc1`, the inhibition is 1.21%.

On to `CC1CN(C(=O)c2cccc(NS(=O)(=O)c3ccc(Br)cc3)c2)CC(C)O1` (stereo unspecified), for which the inhibition was 0.834%.

For the compound `COC(=O)Cc1[nH]n(-c2nc3ccccc3s2)c(=O)c1C(C)=Nc1ccc(OC)cc1`, the inhibition was 59.5% (active).

For the compound `CCc1ccc(CN(C)C(=O)CCc2nnc(-c3ccc(-c4ccccc4)cc3)o2)nc1`, the inhibition is 5.34%.

For the compound `COC(=O)c1[nH]c2cccc(C)c2c1NC(=O)CN1CCCc2ccccc21`, the inhibition was 87.4% (active).

For `C/C(=N\Nc1nncc2ccccc12)c1ccc(Cl)c([N+](=O)[O-])c1`, the inhibition is -18.4%.

In the case of `CN1OC[C@@H]2CN(C(=O)c3ccc(-c4ccccc4)cc3)[C@H](c3ccc(-c4cccc(F)c4)cc3)C[C@@H]21`, the inhibition is -3.6%.

Turning to `O=C(COC(=O)c1ccccc1C(=O)N1CCN(c2ccccc2)CC1)NCc1ccccc1`, the inhibition is -5.9%.

On to `COc1ccc(OC)c(C(=O)NC2CCCc3c2cnn3-c2cc(C)cc(C)c2)c1` (stereo unspecified), for which the inhibition was -16.3%.

As to `Cn1nc(N)c2ncc(C(Cl)(Cl)Cl)nc21`, the inhibition is 1.82%.

On to `O=C(CSCc1ccc(Br)cc1)Nc1ccc(S(=O)(=O)N2CCCCCC2)cc1`, for which the inhibition was -7.38%.

Values taken from PubChem BioAssay AID504558 (Broad Institute, 2011).
